From PubChem
Sampled rows, rich in hits. Any-hit rate of the full collection: about 3%.
BioA inh: M. tuberculosis BioA enzyme inhibitors, primary screen, biochemical, plate reader, single point, HTS; actives 0.096% (n = 360,000); purified M. tuberculosis BioA enzyme; 7,8-diaminopelargonic acid synthase BioA (Mycobacterium tuberculosis); AID 602481, 2012; inhibition, % at 9.99 µM; in the data active means inhibition above about 40%
BH1578 lux ind: inducers of Vibrio cholerae quorum light production without autoinducers, primary screen, BH1578 luxS cqsA deficient, single point; V. cholerae BH1578 lux reporter, luminescence, 6 h; activation, % at 18.7 µM; actives 0.16% (n = 350,000); AID 588436, 2011; in the data active means activation mostly above about 9.7%, no sharp cut-off
GDH-TPI counter: GDH-TPI coupling enzyme inhibitors, primary screen, artefact control for M. tuberculosis FBA inhibitor project, biochemical, absorbance, full deck | actives 1.2% (n = 360,000) | GDH-TPI coupled enzyme counterscreen, NADH absorbance | inhibition, % at 4.8 µM | AID 588335, 2011; in the data active means inhibition above about 30%;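 further: 0% = DMSO wells and 100% = wells lacking the enzyme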
FBA Mtb inh: Mtb FBA enzyme inhibitors, primary screen, biochemical, fluorescence, strain H37Rv; Fructose-bisphosphate aldolase (Mycobacterium tuberculosis (strain ATCC 25618 / H37Rv)), …; purified M. tuberculosis FBA, fluorescence read-out; inhibition, % at 1 µM; actives 2.3% (n = 360,000); AID 588726, 2011; in the data active means inhibition above about 27%;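 further: 0% = vehicle and 100% = reference inhibitor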
Target sequence (P9WQA3 whole entry, looked up): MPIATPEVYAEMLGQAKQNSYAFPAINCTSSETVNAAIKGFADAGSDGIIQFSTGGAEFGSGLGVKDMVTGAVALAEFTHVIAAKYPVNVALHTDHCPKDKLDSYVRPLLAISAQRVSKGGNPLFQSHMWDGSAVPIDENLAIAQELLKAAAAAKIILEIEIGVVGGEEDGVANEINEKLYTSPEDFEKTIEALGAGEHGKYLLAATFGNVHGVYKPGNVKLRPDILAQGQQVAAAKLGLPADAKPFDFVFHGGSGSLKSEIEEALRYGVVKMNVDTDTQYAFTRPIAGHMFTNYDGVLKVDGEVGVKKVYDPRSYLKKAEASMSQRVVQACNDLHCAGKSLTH
An asterisk follows results filed as active; i = inactive; / = not tested or not shown; + = active, no number.

SMILES	BioA inh	BH1578 lux ind	GDH-TPI counter	FBA Mtb inh
CC=Cc1ccc2n(c1=O)C[C@H]1[C@H](CO)[C@@H](C(=O)N[C@@H](C)c3ccccc3)[C@@H]2N1Cc1ccncc1 (mixture of isomers)	-1	/	/	/
O=C1N/C(=N\S(=O)(=O)Cc2ccccc2)S/C1=C/c1cccc([N+](=O)[O-])c1	2	i	49*	3
Cc1nnc2n(-c3ccccc3)c(=O)c3ccccc3n12	1	-1	-6	-2
O=C(Nc1ccc(S(=O)(=O)N2CCOCC2)cc1)c1ccc([N+](=O)[O-])o1	-3	0	32*	-1
CCc1nnc(NC(=O)C2CCN(S(=O)(=O)c3ccc(C)cc3)CC2)s1	/	0	0	-2
COc1cccc(CN2CCN(C(=O)c3cc(-c4ccncc4)nc4ccc(C)cc34)CC2)c1	2	0	6	-1
O=C(C[C@@H]1C=C[C@H](NS(=O)(=O)c2ccccc2)[C@@H](CO)O1)N1CCc2ccccc2C1	1	/	/	/
C[C@@H]1CN([C@@H](C)CO)C(=O)c2cc(C3=CCCCC3)cnc2O[C@H]1CN(C)C(=O)C1CCOCC1	-2	/	/	/
CC(C)NC(=O)N(C)C[C@H]1Oc2c(NC(=O)NC3CCCCC3)cccc2C(=O)N([C@H](C)CO)C[C@H]1C	3	/	/	/
Cc1cc(C(=O)N/N=C/C=C/c2ccccc2)n[nH]1	-1	i	61*	-1
O=C(CCCN1C(=O)/C(=C/c2cccs2)SC1=S)NNC(=O)c1cccnc1	-1	0	33*	3
Cc1cc(C)cc(N(CC(=O)Nc2ccc(-c3nc4ccc(C)cc4s3)cc2)S(C)(=O)=O)c1	-2	-1	18	24
C[C@@H]1CN([C@@H](C)CO)C(=O)c2cc(NC(=O)Cn3cnnn3)ccc2O[C@H]1CN(C)C(=O)Nc1ccccc1	3	/	/	/
CN(C)c1ccc(/C=C2\CCC/C(=C\c3ccccc3)C2=O)cc1	-1	0	-14	-10
O=C(C[C@H]1CC[C@@H]2[C@H](COC[C@H](O)CN2C(=O)Nc2ccc(F)cc2)O1)NCCc1ccccc1	0	/	/	/
COc1cc(/C=C/C(=O)OCC(=O)Nc2ccc([N+](=O)[O-])cc2)ccc1O	-3	i	68*	-3
CC=Cc1ccc2n(c1=O)C[C@H]1[C@H](CO)[C@@H](C(=O)NCC)[C@@H]2N1Cc1cccc(Cl)c1 (mixture of isomers)	-1	/	/	/
CCOc1cc(/C=N/NC(=O)c2ccccc2OCc2ccc(F)cc2)ccc1O	3	i	41*	6
O=C(Nc1cccc(O)c1)c1cc(-c2cccs2)on1	1	0	-6	165*
COc1ccc(/C=C/C(=O)Nc2ccc(C)c(S(=O)(=O)N3CCOCC3)c2)cc1	-1	0	33*	2
COc1cc(/C=C/C(=O)Nc2ccc3nc4n(c(=O)c3c2)CCCC4)cc(OC)c1OC	/	0	38*	-3
CCc1ccc2oc(-c3ccc(OC)cc3)cc(=Nc3c(C)n(C)n(-c4ccccc4)c3=O)c2c1	/	1	20	+
O=C(COc1ccccc1C(=O)N/N=C\c1ccc(O)c(O)c1)N/N=C/c1ccc(O)c(O)c1	-1	1	56*	1
COc1cc(/C=N/Nc2ncnc3sc4c(c23)CCC4)ccc1O	-1	i	47*	0
O=C1Nc2ccc(S(=O)(=O)N3CCCC3)c3cccc1c23	/	i	15	6
SMILES	BioA inh	BH1578 lux ind	GDH-TPI counter	FBA Mtb inh
COc1ccccc1-c1nnc(NC(=O)c2ccc(S(=O)(=O)N(C)C)cc2)o1	1	-1	34*	-2
COc1ccc(S(=O)(=O)N[C@H]2CC[C@@H](CCNC(=O)CN3CCOCC3)O[C@H]2CO)cc1	-1	/	/	/
COc1ccc(NC(=O)Nc2ccc3c(c2)CC(=O)N([C@H](C)CO)C[C@@H](C)[C@@H](CN(C)S(=O)(=O)c2cccs2)O3)cc1	0	/	/	/
CO[C@H]1CN(C)C(=O)c2ccc(NC(=O)C3CC3)cc2OC[C@@H](C)N(C(=O)Cc2ccccn2)C[C@H]1C	2	/	/	/
Cc1ccc(S(=O)(=O)N[C@H]2CC[C@@H](CCn3cc(-c4cccnc4)nn3)O[C@H]2CO)cc1	4	/	/	/
CCOc1cc(/C=N/NC(=O)c2cccnc2)ccc1O	41*	1	38*	-10
C[C@H](CO)N1C[C@H](C)[C@H](CN(C)S(=O)(=O)c2ccc(Cl)cc2)Oc2ccc(NC(=O)c3ccncc3)cc2C1=O	1	/	/	/
CC(=O)c1ccc(N2CCN(C(=O)CCCn3c(=S)[nH]c4cc5c(cc4c3=O)OCO5)CC2)cc1	-1	-1	35*	0
Cc1cc(C)c2nc(C)cc(Nc3ccc(C(=O)NCCO)cc3)c2c1	0	-2	59*	4
